Test results reported in PubChem BioAssay (NCATS).
Where “and” joins values, the source holds several entries; their conditions need not be identical. Equal entries are not always repeated. Values without a mark were called inactive. Records with an inconclusive call do not appear. A call without a number means that no potency is given here. Calls of active or inactive are those of the source. The call rests on the fitted dose curve; in most records, active means well fitted curve in the direction sought with a large enough effect; inconclusive means small, poorly fitted or top-dose-only effect, or another doubt; inactive means no such curve, though single readings can be large; an effect the other way counts as inactive or inconclusive.

What was measured:
[1] = HepG2 cells viability qHTS for Zika virus inhibitors (AID 1347168); conditions: Zika counter-screen; series mostly up to 45.9 µM
In short: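 Cells seeded at 2.5 x 10^5 cells/mL in DMEM with 4% FBS and attached overnight at 37 degrees C, then exposed to compound for 24 to 48 hours. Viability read as ATP content by CellTiter Glo luminescence.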

[2] = Tertiary RLuc qRT-PCR qHTS assay for Zika virus inhibitors (AID 1347169); conditions: infected Vero cells, reporter luminescence, 48-72 h; series mostly up to 45.9 µM; further: nearly all actives have a fitted effect of over 55% in size; further: potency means the concentration at half of the fitted maximal effect; on activity change, negative = inhibition: top concentration of the series differs between compounds
In short: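 Inhibition of ZIKV-RLuc replication in Vero cells, read as Renilla luminescence 1-1.5 hrs after live-cell substrate addition, following 48-72 hrs infection at MOI 1-2 in presence of compound.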

[3] = OV-KATE Cancer Cell Toxicity qHTS against the NCATS CANVASS Library (AID 1347345); conditions: OV-KATE cells viability, CellTiter-Glo luminescence, 72 h; series mostly up to 38.3 µM
In short: (§1)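 1000 cells/well; 4 h settle; 11-pnt titration; 72 h, 37 degrees C, 5% CO2; CellTiter-Glo, 15min RT; luminescence read.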

[4] = HPAF-II Cancer Cell Toxicity qHTS against the NCATS CANVASS Library (AID 1347346); conditions: HPAF-II viability, CellTiter-Glo ATP luminescence, 72 h; further: potency means the concentration at half of the fitted maximal effect; nearly all actives have a fitted effect of over 55% in size
In short: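 Luminescence from CellTiter-Glo, added after 72 h compound exposure and a 15 min room-temperature incubation, served as the viability readout. HPAF-II cells (1000/well) received an 11-point concentration series.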

[5] = UWB1.289 Cancer Cell Toxicity qHTS against the NCATS CANVASS Library (AID 1347347); conditions: UWB1.289 viability, CellTiter-Glo luminescence, 72 h; series mostly up to 38.3 µM; further: nearly all actives have a fitted effect of over 60% in size
In short: as §1

[6] = OV-SAHO Cancer Cell Toxicity qHTS against the NCATS CANVASS Library (AID 1347348); conditions: OV-SAHO viability, CellTiter-Glo luminescence, 72 h; series mostly up to 38.3 µM; further: nearly all actives have a fitted effect of over 55% in size
In short: as §1

[7] = SW1088 Cancer Cell Toxicity qHTS against the NCATS CANVASS Library (AID 1347350); conditions: SW1088 viability, CellTiter-Glo luminescence, 72 h; at 38.3 µM (top of the series); further: nearly all actives have a fitted effect of over 75% in size
In short: as §1

[8] = U-118MG Cancer Cell Toxicity qHTS against the NCATS CANVASS Library (AID 1347351); conditions: U-118MG viability, CellTiter-Glo luminescence, 72 h; series mostly up to 38.3 µM
In short: as §1

[9] = COV-362 Cancer Cell Toxicity qHTS against the NCATS CANVASS Library (AID 1347352); conditions: COV-362 viability, CellTiter-Glo luminescence, 72 h; series mostly up to 38.3 µM
In short: (§2)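 Luminescent ATP read-out (CellTiter-Glo, 15min at room temperature) measures survival after cells face an 11-point compound series for 72 hours at 37 degrees C/5% CO2.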

[10] = A2780 Cisplatin Sensitive Ovarian Cancer Cell Toxicity qHTS against the NCATS CANVASS Library (AID 1347353); conditions: A2780 ovarian cancer viability, ATPLite luminescence, 72 h; at 46.1 µM (top of the series); further: nearly all actives have a fitted effect of over 60% in size
In short: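 Luminescent ATP content (ATPLite, 10 min at room temperature) served as the read-out after cells had been exposed to compounds for 72 hours at 37 °C. Dosing followed an 11-point concentration series.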

[11] = UWB1.289-WTBRCA1 Cancer Cell Toxicity qHTS against the NCATS CANVASS Library (AID 1347354); conditions: UWB1.289-WTBRCA1 viability, CellTiter-Glo luminescence, 72 h; series mostly up to 38.3 µM
In short: as §2

[12] = HEK-293 Cancer Cell Toxicity qHTS against the NCATS CANVASS Library (AID 1347355); conditions: HEK-293 viability, CellTiter-Glo luminescence, 72 h; at 46.1 µM (top of the series); further: nearly all actives have a fitted effect of over 65% in size
In short: as §2

[13] = HPAF-II 24hr Apoptosis Induction qHTS against the NCATS CANVASS Library (AID 1347356); conditions: HPAF-II caspase-3/7 Caspase-Glo luminescence; series mostly up to 46.1 µM
In short: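 Luminescent caspase-3/7 signal (DEVD substrate, Caspase-Glo) served as read-out, taken 15 min after reagent addition to HPAF-II cells exposed 24 h to compounds.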

[14] = HEK293 18hr Apoptosis Induction qHTS against the NCATS CANVASS Library (AID 1347357); conditions: HEK293 caspase-3/7 Caspase-Glo luminescence; series mostly up to 46.1 µM
In short: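 Natural products applied to HEK293 for 18 hr; Caspase-Glo 3/7 readout.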

[15] = HPAF-II 12hr Apoptosis Induction qHTS against the NCATS CANVASS Library (AID 1347358); conditions: HPAF-II caspase-3/7 Caspase-Glo luminescence; series mostly up to 46.1 µM
In short: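 500 HPAF-II cells/well; cmpds 11-pt; 12 hr, 37 degrees C/5% CO2; Caspase-Glo 3/7 added, 15 min RT dark; luminescence read. Doxorubicin titration as control.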

[16] = HEK293 24hr Apoptosis Induction qHTS against the NCATS CANVASS Library (AID 1347359); conditions: HEK293 caspase-3/7 activation, Caspase-Glo luminescence; series mostly up to 46.1 µM
In short: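 HEK293 cells, 500 per well, exposed to an 11-point compound series for 24 hours at 37 degrees C. Caspase 3/7 activity read by Caspase-Glo luminescence (DEVD substrate) after 15 min at room temperature.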

[17] = HPAF-II 18hr Apoptosis Induction qHTS against the NCATS CANVASS Library (AID 1347360); conditions: HPAF-II caspase-3/7 luminescence; series mostly up to 46.1 µM
In short: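 Luminescent DEVD-substrate signal, proportional to caspase activity, is measured in HPAF-II cells after 18-hour treatment across a concentration series; doxorubicin serves as control.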

[18] = HEK293 12hr Apoptosis Induction qHTS against the NCATS CANVASS Library (AID 1347361); conditions: HEK293 caspase-3/7 Caspase-Glo luminescence; series mostly up to 46.1 µM
In short: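 Luminescent caspase-3/7 signal, proportional to enzyme activity, was recorded from HEK293 cultures in DMEM + 10% FBS treated for 12 hours with titrated natural products (11 points). Doxorubicin (0.1nM - 4uM) served as control.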

[19] = tested on: NAD(P)H diaphorase (Clostridium kluyveri); assay: Diaphorse counterscreen qHTS: Assay Interference Panel against the NCATS CANVASS Library (AID 1347362); conditions: Diaphorase enzyme, resazurin to resorufin fluorescence; series mostly up to 57.5 µM
In short: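 Clostridium kluyveri diaphorase in PBS + 0.01% Tween-20 preincubated 15 min with compounds. Resazurin and NADH then added for 5 min at room temperature in the dark; resorufin fluorescence read (ex 525, em 598).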

[20] = target: Luciferin 4-monooxygenase (Photinus pyralis) (UniProt P08659); assay: Firefly luciferase counterscreen qHTS: Assay Interference Panel against the NCATS CANVASS Library (AID 1347363); conditions: purified firefly luciferase, luminescence inhibition, 5 min; series mostly up to 57.5 µM
In short: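 Purified P. pyralis luciferase (0.04 ug/mL, 4x reagent) added to Tris-acetate buffer with 0.013 mM D-luciferin, 0.013 mM ATP and 13.3 mM Mg-acetate; compounds preincubated 15 min, then luminescence read after 5 min, RT.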

Sequence of Luciferin 4-monooxygenase (Photinus pyralis) (P08659 whole entry, looked up): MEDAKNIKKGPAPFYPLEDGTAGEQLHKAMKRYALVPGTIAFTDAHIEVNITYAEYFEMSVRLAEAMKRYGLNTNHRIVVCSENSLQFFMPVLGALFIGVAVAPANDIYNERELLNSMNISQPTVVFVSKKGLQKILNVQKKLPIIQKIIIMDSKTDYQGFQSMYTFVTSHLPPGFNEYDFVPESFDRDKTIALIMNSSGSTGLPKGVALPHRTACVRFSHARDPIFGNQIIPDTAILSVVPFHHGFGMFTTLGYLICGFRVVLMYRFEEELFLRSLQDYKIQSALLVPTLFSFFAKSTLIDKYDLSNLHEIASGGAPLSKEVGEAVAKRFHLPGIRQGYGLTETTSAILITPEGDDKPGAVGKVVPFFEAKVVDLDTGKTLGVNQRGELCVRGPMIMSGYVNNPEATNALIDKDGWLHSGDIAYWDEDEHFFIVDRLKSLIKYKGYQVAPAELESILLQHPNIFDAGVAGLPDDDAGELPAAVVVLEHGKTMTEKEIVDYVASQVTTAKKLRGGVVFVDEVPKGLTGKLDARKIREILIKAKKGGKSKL

CC1COc2c(N3CCN(C)CC3)c(F)cc3c(=O)c(C(=O)O)cn1c23 (stereo unspecified)
outcome [1]: inactive
Potency [2]: inactive

CN(Cc1cnc2nc(N)nc(N)c2n1)c1ccc(C(=O)N[C@@H](CCC(=O)O)C(=O)O)cc1
outcome [1]: inactive
Potency [2]: inactive

COc1ccc2[nH]cc(CCNC(C)=O)c2c1
outcome [3]: inactive
Potency [4]: 5.95 µM (active)
outcome [5]: inactive
outcome [6]: inactive
outcome [7]: inactive
outcome [8]: inactive
outcome [9]: inactive
outcome [10]: inactive
outcome [11]: inactive
outcome [12]: inactive
outcome [13]: inactive
outcome [14]: inactive
outcome [15]: inactive
outcome [16]: inactive
outcome [17]: inactive
outcome [18]: inactive
outcome [19]: inactive
outcome [20]: inactive

Cn1ccc2cc3c(cc21)CCN3C(=O)Nc1cccnc1
outcome [1]: inactive
Potency [2]: inactive

Cc1ccc(C(=O)Nc2ccc(S(=O)(=O)O)c3cc(S(=O)(=O)O)cc(S(=O)(=O)O)c23)cc1NC(=O)c1cccc(NC(=O)Nc2cccc(C(=O)Nc3cc(C(=O)Nc4ccc(S(=O)(=O)O)c5cc(S(=O)(=O)O)cc(S(=O)(=O)O)c45)ccc3C)c2)c1
Potency [2]: inactive

Cc1ccccc1N1C(=O)c2cc(S(N)(=O)=O)c(Cl)cc2NC1C (stereo unspecified)
outcome [1]: inactive
Potency [2]: inactive

O=c1c(O)c(-c2ccc(O)c(O)c2)oc2cc(O)cc(O)c12
activity change, negative = inhibition [2]: 52.3% [at 5.25 µM] and 65.1% [at 0.997 µM]

CCOC(=O)Nc1ccc(NCc2ccc(F)cc2)nc1N
outcome [1]: inactive
Potency [2]: inactive

C[C@H]1c2cccc(O)c2C(O)=C2C(=O)[C@]3(O)C(O)=C(C(N)=O)C(=O)[C@@H](N(C)C)[C@@H]3[C@@H](O)[C@@H]21
outcome [1]: inactive

O=C1Cc2cc(CCN3CCN(c4nsc5ccccc45)CC3)c(Cl)cc2N1
outcome [1]: inactive
Potency [2]: inactive

CC(C)(C)C(=O)Oc1ccc(S(=O)(=O)Nc2ccccc2C(=O)NCC(=O)O)cc1
outcome [1]: inactive
Potency [2]: inactive

O=C(Nc1ccc([N+](=O)[O-])cc1Cl)c1cc(Cl)ccc1O
Potency [2]: 0.294 µM (active)

COc1cc2nc(N3CCN(C(=O)c4ccco4)CC3)nc(N)c2cc1OC
outcome [1]: inactive

O=C(c1ccc(F)cc1)C1CCN(CCn2c(=O)[nH]c3ccccc3c2=O)CC1
outcome [1]: inactive
Potency [2]: inactive

Cc1cnc(C(=O)NCCc2ccc(S(=O)(=O)NC(=O)NC3CCCCC3)cc2)cn1
outcome [1]: inactive
Potency [2]: inactive
